# The full ranking holds about 2,000 compounds; the median of “B-score” is about -0.0024, and the highest 2% start at about 4. For the sample, the highest values were picked, then their nearest neighbours and some compounds at random.
# System: Balamuthia mandrillaris (ATCC PRA-291) trophozoites, axenic culture
# Assay: primary screen, b score
# Settings: 20 µM
# In short: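 Trophozoites (3,000/well) in axenic medium exposed to library drugs at 20 µM in 0.2% DMSO for 72 h; viability by CellTiter Glo luminescence at 2, 4 and 8 h. Controls: vehicle and freeze-thaw amoeba lysate; B-score corrects row, column and edge effects.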
row,Compound,B-score
1,Cc1cc(C(C)(C)C)c(O)c(C(C)(C)C)c1,-0.212
2,Nc1nc(=O)n([C@@H]2CS[C@H](CO)O2)cc1F,-0.911
3,CNC(=O)c1c(I)c(NC(C)=O)c(I)c(C(=O)O)c1I,0.108
4,CO[C@H](C(=O)[C@@H](O)[C@@H](C)O)[C@@H]1Cc2cc3cc(O[C@H]4C[C@@H](O[C@H]5C[C@@H](O)[C@H](O)[C@@H](C)O5)[C@H](O)[C@@H](C)O4)c(C)c(O)c3c(O)c2C(=O)[C@H]1O[C@H]1C[C@@H](O[C@H]2C[C@@H](O[C@H]3C[C@](C)(O)[C@H](O)[C@@H](C)O3)[C@@H](O)[C@@H](C)O2)[C@H](O)[C@@H](C)O1,8.18
5,CC(=O)O[C@@]12CO[C@@H]1C[C@H](O)[C@@]1(C)C(=O)[C@H](O)C3=C(C)[C@@H](OC(=O)[C@H](O)[C@@H](NC(=O)OC(C)(C)C)c4ccccc4)C[C@@](O)([C@@H](OC(=O)c4ccccc4)C12)C3(C)C (some centres unmarked),-2.24
6,CCN1CCCC(OC(=O)C(c2ccccc2)c2ccccc2)C1 (centres unmarked),0.874
7,CC(C)(C)c1ccc(C(O)CCCN2CCC(C(O)(c3ccccc3)c3ccccc3)CC2)cc1 (centres unmarked),-2.26
8,Oc1ccnc(O)n1,1.41
9,CC(C)n1c(/C=C/[C@@H](O)C[C@@H](O)CC(=O)O)c(-c2ccc(F)cc2)c2ccccc21 [255968-L3],-0.277
10,CC(C)n1c(/C=C/[C@@H](O)C[C@@H](O)CC(=O)O)c(-c2ccc(F)cc2)c2ccccc21 [255968-L2],3.74
11,CC(C)c1c(C(=O)Nc2ccccc2)c(-c2ccccc2)c(-c2ccc(F)cc2)n1CC[C@@H](O)C[C@@H](O)CC(=O)O,6.68
12,CCC(=O)O[C@]1(C(=O)CCl)[C@@H](C)C[C@H]2[C@@H]3CCC4=CC(=O)C=C[C@]4(C)[C@@]3(F)[C@@H](O)C[C@@]21C [285821-L1],-1.34
13,Cc1ccccc1N1CCN(CCc2nnc3n2CCCC3)CC1,2.29
14,COC(=O)N/N=C/c1c[n+]([O-])c2ccccc2[n+]1[O-],2.88
15,O=C1CCc2ccc(OCCCCN3CCN(c4cccc(Cl)c4Cl)CC3)cc2N1 [756864-L1],1.99
16,CCOC(=O)/C=C(C)/C=C/C=C(C)/C=C/c1c(C)cc(OC)c(C)c1C,-0.469
17,C[N+](C)(C)CCCCCCCCCC[N+](C)(C)C,0.626
18,CCCCCCCCCCCCCCCC[N+](C)(C)C,10
19,C[N+](C)(C)CCCCCC[N+](C)(C)C,-0.576
20,CC1(C)NC(=O)N(c2ccc([N+](=O)[O-])c(C(F)(F)F)c2)C1=O [131481-L4],0.0858
21,CN(C)CC/C=C1/c2ccccc2Sc2ccc(Cl)cc21 [285943-L2],-0.683

row,Compound,B-score
1,CCN(CC)CCOC(=O)C(c1ccccc1)c1ccccc1,-1.55
2,FC(F)(F)C(F)(F)C(F)(F)C(F)(F)C(F)(F)C(F)(F)C(F)(F)C(F)(F)Br,1.01
3,Cc1ccsc1/C=C/C1=NCCCN1C,2.44
4,CN1CCN(CC(=O)N2c3ccccc3C(=O)Nc3cccnc32)CC1,-0.953
5,C=C1CC[C@H](O)C/C1=C/C=C1\CCCC2(C)C1CCC2C(C)CCCC(C)C (some centres unmarked),-1.18
6,O=c1oc2cc(O)ccc2s1,1.79
7,C[C@@H]1CC[C@H]2[C@@H](C)C(=O)O[C@@H]3O[C@@]4(C)CC[C@@H]1[C@]32OO4,11.9
8,C[C@@H]1CC[C@H]2[C@@H](C)C(O)O[C@@H]3O[C@@]4(C)CC[C@@H]1[C@]32OO4 (some centres unmarked),8.14
9,CC(=O)[C@H]1CC[C@H]2[C@@H]3CC=C4C[C@@H](OC(=O)CCC(=O)O)CC[C@]4(C)[C@H]3CC[C@]12C,-2.77
10,CO[C@H]1O[C@@H]2O[C@@]3(C)CC[C@H]4[C@H](C)CC[C@@H]([C@H]1C)[C@@]24OO3,7.12
11,COC1O[C@@H]2O[C@@]3(C)CC[C@H]4[C@H](C)CC[C@@H]([C@H]1C)[C@@]24OO3 (some centres unmarked),-0.0904
13,C/N=C(\NC)NCc1ccccc1,-0.109
14,Cc1c(O)c(=O)ccn1C,-3.39
15,O=C1CN2Cc3c(ccc(Cl)c3Cl)N=C2N1,1.87
16,CCN(CC)CCOc1ccc(/C(=C(\Cl)c2ccccc2)c2ccccc2)cc1,-1.4
17,CC(=O)OC(C)C[N+](C)(C)C (centres unmarked),1.98
18,CCN1CCN(C(=O)NC(C(=O)N[C@@H]2C(=O)N3[C@@H]2SC(C)(C)[C@@H]3C(=O)O)c2ccccc2)C(=O)C1=O (some centres unmarked),2.04
19,C=C1c2cccc(O)c2C(O)=C2C(=O)[C@]3(O)C(O)=C(C(N)=O)C(=O)[C@@H](N(C)C)[C@@H]3[C@@H](O)[C@H]12,-0.0267
20,Oc1nc2ccccc2n1CCCN1CCC(n2c(O)nc3cc(Cl)ccc32)CC1,-1.5
21,C[C@H](COc1ccccc1)N[C@H](C)[C@H](O)c1ccc(O)cc1,0.0782

row,Compound,B-score
1,NC[C@@H]1O[C@H](O[C@H]2[C@@H](O)[C@H](O[C@@H]3[C@@H](O)[C@H](N)C[C@H](N)[C@H]3O[C@H]3O[C@H](CN)[C@@H](O)[C@H](O)[C@H]3N)O[C@@H]2CO)[C@H](N)[C@@H](O)[C@@H]1O,1.53
2,CC#C[C@]1(O)CCC2C3CCC4=CC(=O)CCC4=C3[C@@H](c3ccc(N(C)C)cc3)C[C@@]21C (some centres unmarked),2.28
3,CN1CCC(=C2c3ccccc3CCc3sccc32)CC1,-0.3
4,CC(=O)OCC(CCn1cnc2cnc(N)nc21)COC(C)=O,0.28
5,CCC(=O)Oc1ccc2c(c1)CC[C@@H]1[C@@H]2CC[C@]2(C)[C@@H](OC(=O)CC)CC[C@@H]12,-3.91
6,Cc1nc2ccccc2n1Cc1ccc(Cl)cc1,6.45
7,COc1ccc(CCN2CCC(Nc3nc4ccccc4n3Cc3ccc(F)cc3)CC2)cc1,-0.484
8,Clc1ccc(Cn2c(CN3CCCC3)nc3ccccc32)cc1,0.738
9,CCOC(=O)C1=C[C@@H](OC(CC)CC)[C@H](NC(C)=O)[C@@H](N)C1,-0.221
10,Cc1c(-c2cnccn2)ssc1=S,1.58
11,Cc1c(NC(=O)c2cccnc2)c(=O)n(-c2ccccc2)n1C,12.5
12,Cc1c(N(C)C)c(=O)n(-c2ccccc2)n1C,2.34
13,Cc1c(NC(C)C)c(=O)n(-c2ccccc2)n1C,-2.14
14,CNC[C@H](O)[C@@H](O)[C@H](O)[C@H](O)CO [757068-L2],1.95
15,C[C@]1(Cn2ccnn2)C(C(=O)O)N2C(=O)CC2S1(=O)=O (some centres unmarked),-2.49
16,OC(CCN1CCCCC1)(c1ccccc1)C1CCCCC1 (centres unmarked),0.407
17,COc1c(N2CCNC(C)C2)c(F)cc2c(=O)c(C(=O)O)cn(C3CC3)c12 (centres unmarked),0.0884
18,C[C@@H]1CN(c2c(F)c(F)c3c(=O)c(C(=O)O)cn(C4CC4)c3c2F)C[C@H](C)N1,-1.44
19,Nc1ccc2cc3ccc(N)cc3nc2c1,1.36
20,C[n+]1c2cc(N)ccc2cc2ccc(N)cc21,20.4
21,CC[n+]1c(-c2ccccc2)c2cc(N)ccc2c2ccc(N)cc21,3.74

row,Compound,B-score
1,O=C(O)/C=C/C(=O)O,0.597
2,CCCCCCCCCCCCCCCC(=O)OC/C=C(C)/C=C/C=C(C)/C=C/C1=C(C)CCCC1(C)C,-0.008
3,O=C(CCCN1CC=C(n2c(O)nc3ccccc32)CC1)c1ccc(F)cc1,-6.32
4,CCCc1cc(C(N)=S)ccn1,3.08
5,O=C(O)[C@H](O)[C@@H](O)[C@H](O)[C@H](O)CO,0.99
6,N=C(N)c1ccc(OCCCCCOc2ccc(C(=N)N)cc2)cc1,15.2
7,CCCCOc1ccc(C(=O)CCN2CCCCC2)cc1 [130801-L5],-1.2
8,CCCCOc1ccc(C(=O)CCN2CCCCC2)cc1 [130801-L6],-2.14
9,CC(C)(O/N=C(\C(=O)N[C@@H]1C(=O)N2C(C(=O)O)=C(C[n+]3ccccc3)CS[C@H]12)c1csc(N)n1)C(=O)O,1.87
10,CN[C@H](CC(C)C)C(=O)N[C@H]1C(=O)N[C@@H](CC(N)=O)C(=O)N[C@H]2C(=O)N[C@H]3C(=O)N[C@H](C(=O)N[C@H](C(=O)O)c4cc(O)cc(O)c4-c4cc3ccc4O)[C@H](O)c3ccc(c(Cl)c3)Oc3cc2cc(c3O[C@@H]2O[C@H](CO)[C@@H](O)[C@H](O)[C@H]2O[C@H]2C[C@](C)(N)[C@H](O)[C@H](C)O2)Oc2ccc(cc2Cl)[C@H]1O,-0.857
11,Oc1ccc2c3c1O[C@H]1[C@@H](O)CC[C@@]4(O)[C@@H](C2)N(CC2CCC2)CC[C@]314,0.0386
12,CN1CCC(=C2c3ccccc3Sc3ccccc32)CC1,-1.07
13,CN/C(=C/[N+](=O)[O-])NCCSCc1ccc(CN(C)C)o1,-2.02
14,CN/C(=C\[N+](=O)[O-])NCCSCc1csc(CN(C)C)n1,-0.177
15,CN/C(=C\[N+](=O)[O-])NCCSCc1ccc(CN(C)C)o1,14.6
16,COC(=O)/C=C/C(=O)OC,1.25
17,COc1ccc(NS(=O)(=O)c2ccc(N)cc2)nn1,4.49
18,Nc1ccc(S(=O)(=O)Nc2ccc(Cl)nn2)cc1,1.1
19,COc1cc(NS(=O)(=O)c2ccc(N)cc2)ncn1,3.08
20,CNC[C@H](O)[C@@H](O)[C@H](O)[C@H](O)CO [757068-L1],-0.164
